For some assays here: Entries with a potency or affinity are not part of this list. Some of the results follow. Activity calls are given as the source filed them.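 Rule for the calls, unless noted: active = fluorescence ratio falls more than 5 SD below the full-stimulation control mean, in both duplicate runs; inactive = the rest.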
Assays:
[1] = test system: TRPC4 beta (transient receptor potential cation channel C4), mouse; test: activators of mouse TRPC4 channel, confirmation, cell-based, Fluo4 calcium, HEK293 TRPC4beta/mu-opioid, duplicates, 10 µM (AID 2426;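 active = fluorescence ratio normalized to control raised more than 50% in primary screen plus both repeat runs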;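 note: percent rise of integrated ratio over buffer wells lacking compound which define 0%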); details: Fluo4 calcium fluorescence, at 10 µM; hits give high values
[2] = test system: transient receptor potential cation channel C4 beta (TRPC4), mouse; test: activators of mouse TRPC4 channel, confirmation, cell-based, second round, Fluo4, HEK293 TRPC4beta/mu-opioid, 1 µM (AID 2461;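 active = primary screen active and over 50% activation in each of two duplicate runs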); details: Fluo4 calcium fluorescence, at 1 µM; hits give high values
[3] = test system: TRPC4 (transient receptor potential cation channel C4 beta), mouse; test: positive allosteric modulators of mouse TRPC4, confirmation, cell-based, second round, Fluo-4, HEK293 TRPC4beta/mu-opioid, 1 µM (AID 2554;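 active = primary screen hit whose fluorescence ratio, in both repeats, exceeds the weak agonist control mean by 3 SD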); details: DAMGO EC20, Fluo-4 calcium flux, at 1 µM; hits give high values
[4] = test system: TRPC4 beta (transient receptor potential cation channel C4), mouse; test: positive allosteric modulators of mouse TRPC4, confirmation, cell-based, Fluo-4, HEK293 TRPC4beta/mu-opioid (AID 2555;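 active = primary screen hit whose calcium fluorescence ratio, in both repeats, exceeds the weak agonist control mean by 3 SD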); details: DAMGO EC20, Fluo-4 calcium flux, at 10 µM; hits give high values
[5] = biological target: Short transient receptor potential channel 4 (Mus musculus) (UniProt Q9QUQ5); test: inhibitors of mouse TRPC4 channel, confirmation, cell-based, Fluo4, HEK293 TRPC4beta/mu-opioid (AID 2636;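 active = calcium signal cut by more than 3 SD below the full-agonist control yet still positive, in both repeats and the earlier primary screen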); details: DAMGO, Fluo4 calcium flux, at 10 µM; hits give high values
Short transient receptor potential channel 4 (Mus musculus), sequence (Q9QUQ5 whole entry, looked up): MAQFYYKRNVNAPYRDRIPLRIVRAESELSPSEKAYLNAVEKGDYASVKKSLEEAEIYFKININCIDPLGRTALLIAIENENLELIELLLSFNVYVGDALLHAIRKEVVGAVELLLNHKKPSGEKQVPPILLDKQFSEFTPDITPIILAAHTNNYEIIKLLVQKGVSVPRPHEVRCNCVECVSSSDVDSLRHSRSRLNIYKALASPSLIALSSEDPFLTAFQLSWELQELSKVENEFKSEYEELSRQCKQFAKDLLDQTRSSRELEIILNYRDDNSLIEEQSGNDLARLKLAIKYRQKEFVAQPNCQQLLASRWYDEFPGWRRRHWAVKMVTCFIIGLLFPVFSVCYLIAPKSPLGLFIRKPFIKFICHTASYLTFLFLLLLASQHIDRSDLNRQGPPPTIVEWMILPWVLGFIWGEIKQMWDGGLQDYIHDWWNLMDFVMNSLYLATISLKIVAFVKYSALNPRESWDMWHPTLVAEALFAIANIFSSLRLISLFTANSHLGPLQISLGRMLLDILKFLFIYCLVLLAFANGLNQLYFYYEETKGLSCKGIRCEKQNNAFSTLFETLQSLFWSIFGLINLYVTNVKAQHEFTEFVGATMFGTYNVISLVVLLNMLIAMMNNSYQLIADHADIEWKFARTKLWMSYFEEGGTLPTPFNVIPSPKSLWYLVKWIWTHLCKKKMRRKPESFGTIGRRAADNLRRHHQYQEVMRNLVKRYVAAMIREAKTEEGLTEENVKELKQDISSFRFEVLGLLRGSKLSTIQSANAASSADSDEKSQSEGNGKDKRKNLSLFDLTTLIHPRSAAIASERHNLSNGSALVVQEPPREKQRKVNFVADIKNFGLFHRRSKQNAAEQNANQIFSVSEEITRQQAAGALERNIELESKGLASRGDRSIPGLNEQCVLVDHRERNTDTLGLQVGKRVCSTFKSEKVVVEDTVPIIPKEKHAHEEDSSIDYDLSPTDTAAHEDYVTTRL

[6] = biological target: Short transient receptor potential channel 4 (Mus musculus) (UniProt Q9QUQ5); test: inhibitors of mouse TRPC4 channel, confirmation, cell-based, second round, Fluo4, HEK293 TRPC4beta/mu-opioid, 1 µM (AID 2637;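 active = calcium signal ratio cut to more than 3 SD under the fully stimulated control mean yet still positive, in both repeats and the primary screen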); details: Fluo4 calcium flux, DAMGO, at 1 µM; hits give high values
[7] = biological target: Short transient receptor potential channel 4 (Mus musculus) (UniProt Q9QUQ5); test: TRPC4 positive allosteric modulators, dose response, cell-based, HEK293 TRPC4/mu-opioid, Fluo-4 calcium, EC20 DAMGO (AID 434941;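 active = earlier screen potentiator hit that boosts the TRPC4 ion channel at some dose, with a dose response; inactive = no potentiation, no dose response, or not a prior hit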;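 note: calcium entry triggered by an EC20 dose of DAMGO at the co-expressed mu-opioid receptor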)
[8] = biological target: Short transient receptor potential channel 6 (Mus musculus) (UniProt Q61143); test: inhibition of mouse TRPC6 channel, confirmation, selectivity assay for TRPC4 inhibitor project, cell-based, HEK293, membrane potential dye, duplicate (AID 434948;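 active = active in primary screen and both duplicates, each dropping signal beyond three positive-control SD with fluorescence still positive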); details: HEK293 TRPC6, membrane potential dye fluorescence, at 10 µM, stimulated with maximal-effect acetylcholine; hits give high values
Short transient receptor potential channel 6 (Mus musculus), sequence (Q61143 whole entry, looked up): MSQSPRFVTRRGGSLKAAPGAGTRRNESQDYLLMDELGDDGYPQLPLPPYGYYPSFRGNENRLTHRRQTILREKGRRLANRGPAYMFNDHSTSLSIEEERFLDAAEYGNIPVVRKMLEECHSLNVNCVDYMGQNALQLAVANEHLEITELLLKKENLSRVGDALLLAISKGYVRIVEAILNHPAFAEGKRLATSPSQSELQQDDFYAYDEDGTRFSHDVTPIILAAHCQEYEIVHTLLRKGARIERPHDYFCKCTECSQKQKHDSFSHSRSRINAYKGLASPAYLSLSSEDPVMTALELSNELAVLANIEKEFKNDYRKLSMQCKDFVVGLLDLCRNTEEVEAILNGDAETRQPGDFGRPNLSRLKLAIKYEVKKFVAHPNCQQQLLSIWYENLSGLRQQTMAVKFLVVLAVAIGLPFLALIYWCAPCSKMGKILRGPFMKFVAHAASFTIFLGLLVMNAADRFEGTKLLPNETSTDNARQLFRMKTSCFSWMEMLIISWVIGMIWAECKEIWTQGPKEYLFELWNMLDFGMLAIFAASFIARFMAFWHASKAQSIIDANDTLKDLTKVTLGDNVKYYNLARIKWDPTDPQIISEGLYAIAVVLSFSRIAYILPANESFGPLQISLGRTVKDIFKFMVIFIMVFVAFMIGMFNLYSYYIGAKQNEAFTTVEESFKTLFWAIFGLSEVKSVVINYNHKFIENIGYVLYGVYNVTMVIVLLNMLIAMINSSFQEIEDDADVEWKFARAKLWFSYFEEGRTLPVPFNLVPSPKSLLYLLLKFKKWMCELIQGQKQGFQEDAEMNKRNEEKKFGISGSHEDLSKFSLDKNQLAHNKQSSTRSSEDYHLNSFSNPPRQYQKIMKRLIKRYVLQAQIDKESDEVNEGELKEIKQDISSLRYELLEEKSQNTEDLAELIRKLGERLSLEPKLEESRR

[9] = biological target: Short transient receptor potential channel 6 (Mus musculus) (UniProt Q61143); test: activation of mouse TRPC6 channel, confirmation, selectivity assay for TRPC4 activator project, cell-based, HEK293, membrane potential dye, duplicate (AID 434950;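 active = membrane potential signal rise above negative control mean plus 3 SD in both duplicates, also active in the earlier TRPC4 screen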;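 for activation: 0% = buffer only wells and 100% = acetylcholine maximal-effect wells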); details: HEK293 TRPC6, membrane potential fluorescence, at 10 µM; hits give high values
[10] = biological target: Short transient receptor potential channel 6 (Mus musculus) (UniProt Q61143); test: TRPC6 potentiation by TRPC4 potentiator hits, confirmation, selectivity assay for TRPC4 potentiator project, HEK293 cells, membrane potential dye, duplicate (AID 434952;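 active = compound raising the membrane signal above positive-control mean plus 3 SD in both repeats, and a primary screen hit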); details: HEK293 TRPC6, membrane potential dye fluorescence, at 10 µM, maximal acetylcholine added after compound; hits give high values
[11] = biological target: Short transient receptor potential channel 4 (Mus musculus) (UniProt Q9QUQ5); test: calcium flux activators in TRPC4/5HT1a cells, counter-screen for TRPC4 activator project, cell-based, second counter screen, HEK293 TRPC4/5HT1a, Fluo-4 (AID 434977;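 active = calcium signal rise above buffer-control mean plus 5 SD in both duplicates, and also a hit in the primary screen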;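 note: plate controls were assay buffer for no effect and maximal serotonin response for full effect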); details: Fluo-4 calcium flux, at 10 µM; hits give high values
[12] = calcium flux inhibitors in TRPC4/5HT1a cells, confirmation, counter-screen for TRPC4 inhibitor project, cell-based, second counter screen, HEK293 TRPC4/5HT1a, Fluo-4 (AID 434978;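 active = primary screen active whose calcium signal fell more than 3 SD beyond the full-serotonin control mean in both duplicate plates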;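 for outcome: serotonin given first at submaximal then at maximal dose after compound preincubation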); details: Fluo-4 calcium flux, at 10 µM, serotonin added to trigger calcium flux; hits give high values
[13] = test system: TRPC4 (mouse), co-expressed with 5HT1a in HEK293; test: calcium flux potentiators in TRPC4/5HT1a cells, confirmation, counter-screen for TRPC4 potentiator project, cell-based, second counter screen, HEK293 TRPC4/5HT1a, Fluo-4 (AID 434979;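 active = signal rise over 3 SD above mean of control wells given weak agonist, in both repeats and first screen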); details: Fluo-4 calcium flux, at 10 µM, serotonin added at its EC20 dose; hits give high values
[14] = calcium flux activation in mu-opioid HEK293 cells, confirmation, counter-screen for TRPC4 activator project, cell-based, HEK293 mu-opioid receptor line (AID 449723;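 active = hit in primary screen, with calcium signal over 5 SD above buffer well mean in both duplicates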;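 note: counter screen cells carry the mu-opioid receptor alone and lack TRPC4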); details: Fluo-4 calcium fluorescence, at 10 µM; hits give high values
[15] = calcium flux enhancement in mu-opioid HEK293 cells, confirmation, counter-screen for TRPC4 allosteric potentiator project, cell-based, HEK293 mu-opioid receptor line (AID 449724;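 active = calcium signal rise more than 3 SD above the low-dose agonist control mean, in both duplicate plates and the primary screen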); details: Fluo-4 calcium flux, at 10 µM, compound added before EC20 DAMGO stimulus; hits give high values
[16] = thallium flux activation in parental CHO cells, counter-screen for KCNQ1 potentiator project (AID 493006;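 active = duplicate-averaged activation above buffer control mean plus 5 SD of those controls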); details: parental CHO-K1 cells, FluxOR thallium flux, at 10 µM; hits give high values
[17] = biological target: Potassium voltage-gated channel subfamily KQT member 1 (Homo sapiens) (UniProt P51787); test: KCNQ1 potassium channel potentiators, confirmation, FluxOR thallium flux, CHO cells, duplicates (AID 493007;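 active = potentiation averaged over duplicate wells exceeding buffer-only control mean by more than 3 SD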;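 note: cells depolarized by a potassium plus thallium sulfate stimulus after compound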); details: KCNQ1 cell line, FluxOR thallium flux fluorescence, at 10 µM; hits give high values, % of reference activator effect, buffer zero
Potassium voltage-gated channel subfamily KQT member 1 (Homo sapiens), sequence (P51787 whole entry, looked up): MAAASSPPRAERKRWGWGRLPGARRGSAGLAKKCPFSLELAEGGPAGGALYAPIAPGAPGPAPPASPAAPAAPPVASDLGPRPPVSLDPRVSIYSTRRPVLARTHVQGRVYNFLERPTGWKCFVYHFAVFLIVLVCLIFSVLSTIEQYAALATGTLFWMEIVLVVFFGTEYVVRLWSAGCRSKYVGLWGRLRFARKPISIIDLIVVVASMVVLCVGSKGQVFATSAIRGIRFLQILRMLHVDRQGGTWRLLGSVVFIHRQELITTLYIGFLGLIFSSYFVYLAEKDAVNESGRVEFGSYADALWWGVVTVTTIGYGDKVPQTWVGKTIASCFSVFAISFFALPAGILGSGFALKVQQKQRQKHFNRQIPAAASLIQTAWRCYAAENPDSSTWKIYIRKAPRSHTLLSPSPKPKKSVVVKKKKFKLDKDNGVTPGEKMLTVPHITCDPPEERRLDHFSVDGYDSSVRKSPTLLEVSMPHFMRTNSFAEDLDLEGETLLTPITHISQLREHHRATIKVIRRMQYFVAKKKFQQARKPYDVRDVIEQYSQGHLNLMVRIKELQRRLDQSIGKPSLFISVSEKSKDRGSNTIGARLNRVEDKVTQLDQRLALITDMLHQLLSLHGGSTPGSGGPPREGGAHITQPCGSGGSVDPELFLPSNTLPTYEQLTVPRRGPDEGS

[18] = biological target: Potassium voltage-gated channel subfamily KQT member 2 (Rattus norvegicus) (UniProt O88943); test: rat KCNQ2 channel potentiation, selectivity assay for KCNQ1 potentiator project, KCNQ2-CHO-K1 cells (AID 493009;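 active = mean duplicate potentiation above the buffer control mean plus 5 SD of buffer wells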;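 note: assay conditions were tuned for KCNQ1 rather than KCNQ2 modulators; signal is max minus min fluorescence divided by baseline after thallium stimulus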); details: FluxOR thallium flux fluorescence, at 10 µM; hits give high values, scaled: buffer 0, activator control 100
Potassium voltage-gated channel subfamily KQT member 2 (Rattus norvegicus), sequence (O88943 whole entry, looked up): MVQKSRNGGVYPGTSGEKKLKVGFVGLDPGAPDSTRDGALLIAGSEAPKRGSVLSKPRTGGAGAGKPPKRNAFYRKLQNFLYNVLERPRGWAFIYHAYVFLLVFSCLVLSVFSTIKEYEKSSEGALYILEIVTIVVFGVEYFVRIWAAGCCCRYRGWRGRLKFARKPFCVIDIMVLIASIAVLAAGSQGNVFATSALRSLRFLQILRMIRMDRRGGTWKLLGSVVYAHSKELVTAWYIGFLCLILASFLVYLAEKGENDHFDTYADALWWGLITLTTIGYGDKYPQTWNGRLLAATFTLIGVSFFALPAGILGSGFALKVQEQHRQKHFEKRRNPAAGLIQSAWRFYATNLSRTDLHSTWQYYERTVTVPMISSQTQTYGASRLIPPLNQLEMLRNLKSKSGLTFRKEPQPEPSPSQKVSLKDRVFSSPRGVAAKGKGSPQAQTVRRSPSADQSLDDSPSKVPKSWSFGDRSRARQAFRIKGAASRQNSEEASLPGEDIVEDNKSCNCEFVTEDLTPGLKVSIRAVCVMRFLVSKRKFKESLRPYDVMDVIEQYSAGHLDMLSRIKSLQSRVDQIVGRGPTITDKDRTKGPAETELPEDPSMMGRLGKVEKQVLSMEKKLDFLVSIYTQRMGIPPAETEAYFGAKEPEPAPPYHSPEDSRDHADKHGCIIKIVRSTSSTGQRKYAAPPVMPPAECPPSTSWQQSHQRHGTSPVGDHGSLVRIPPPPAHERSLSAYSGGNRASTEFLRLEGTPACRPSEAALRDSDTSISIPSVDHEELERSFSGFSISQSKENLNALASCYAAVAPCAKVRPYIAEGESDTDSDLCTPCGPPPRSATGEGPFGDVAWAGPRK

[19] = biological target: Potassium voltage-gated channel subfamily KQT member 1 (Homo sapiens) (UniProt P51787); test: KCNQ1 channel current potentiators, confirmation, orthogonal assay for KCNQ1 potentiator project, IonWorks patch clamp, KCNQ1-CHO cells (AID 493184;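 active = current rise at least 3 SD above the untreated control mean in each of two repeat wells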); details: automated patch clamp current, at 10 µM; hits give high values
[20] = biological target: Short transient receptor potential channel 4 (Mus musculus) (UniProt Q9QUQ5); test: mouse TRPC4 membrane potential modulation by TRPC6 hits, confirmation, selectivity assay for TRPC6 inhibitor project, cell-based, second specificity screen, HEK293 TRPC4/mu-opioid (AID 2776;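 active = compounds whose fluorescence signal differed from control wells by over 3 SD, either direction, in both duplicate plates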); details: HEK293 TRPC4/MOR, membrane potential dye fluorescence, at 10 µM, channel activated by saturating DAMGO dose; hits give high values
[21] = test system: transient receptor potential cation channel C4 (TRPC4), mouse; test: mouse TRPC4 modulation by TRPC6 hits, confirmation, selectivity assay for TRPC6 inhibitor project, cell-based, HEK293 TRPC4/mu-opioid, membrane potential dye (AID 2777;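 active = rise or fall in signal beyond 3 SD of buffer-only wells in both replicate plates, either sign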;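 note: integrated kinetic ratio of fluorescence range over baseline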); details: membrane potential fluorescence, at 10 µM
[22] = nonspecific membrane potential effects, parental HEK293, confirmation, counter-screen for TRPC6 inhibitor project, cell-based, second counter screen (AID 2779;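 active = membrane potential signal moving either way by over 3 SD of the maximum-effect control, in both duplicate plates, meaning non-specific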); details: parental HEK293 membrane potential dye fluorescence; at 10 µM; maximal acetylcholine challenge after compound addition
[23] = membrane potential modulation in parental HEK293, confirmation, counter-screen for TRPC6 inhibitor project, cell-based (AID 2780;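 active = membrane potential signal shifting up or down by more than 3 SD of buffer-only wells, on both duplicate plates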;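 for membrane potential signal change: plate controls were buffer EC0 wells for no effect and acetylcholine ECmax wells for full effect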); details: parental HEK293 membrane potential dye fluorescence; at 10 µM
[24] = biological target: Short transient receptor potential channel 6 (Mus musculus) (UniProt Q61143); test: mouse TRPC6 channel inhibitors, confirmation, HEK293 cells, membrane potential dye, duplicate (AID 488960); details: ACh-evoked depolarization, at 10 µM; hits give high values;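 for inhibition: integrated fluorescence ratio of peak minus minimum over baseline after agonist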
[25] = biological target: Short transient receptor potential channel 6 (Mus musculus) (UniProt Q61143); test: mouse TRPC6 channel activators, confirmation, HEK293 cells, membrane potential dye, duplicate (AID 488961;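 active = ratio signal rise beyond 5 SD above unstimulated control wells' mean, seen in both duplicate runs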); details: HEK293-TRPC6 membrane potential dye fluorescence, FDSS, at 10 µM; hits give high values
[26] = parental HEK293 membrane potential modulation, confirmation, counter-screen for TRPC6 modulator project, cell-based (AID 488924;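 active = membrane potential signal moves up or down beyond 5 SD from buffer-only wells, on both duplicate plates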); details: parental HEK293, membrane potential dye fluorescence; at 10 µM
[27] = modulation of acetylcholine-evoked membrane potential, parental HEK293, confirmation, counter-screen for TRPC6 modulator project, cell-based, second counter-screen, membrane potential dye (AID 488926;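 active = membrane potential signal drops by more than 5 SD from the mean control signal, in both duplicate plates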;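 note: plate controls were acetylcholine ECmax control wells for no effect and buffer only wells for full effect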); details: parental HEK293, membrane potential dye fluorescence, at 10 µM, after compound, maximal acetylcholine stimulation; hits give high values
[28] = test system: Transient receptor potential cation channel subfamily C member 4 (mouse); test: TRPC4 modulation by TRPC6 hit compounds, confirmation, selectivity assay for TRPC6 modulator project, cell-based, HEK293 TRPC4/mu-opioid, membrane potential dye, mouse (AID 488927;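 active = membrane potential signal moved up or down beyond 5 SD of buffer control wells, in both duplicate plates, actives on both sides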;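 note: plate controls were assay buffer wells for no effect and DAMGO maximal-effect wells for full effect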); details: membrane potential fluorescence, at 10 µM
[29] = test system: TRPC4 (transient receptor potential cation channel C4), mouse; test: TRPC4 inhibition by TRPC6 hit compounds, confirmation, selectivity assay for TRPC6 modulator project, cell-based, second screen, HEK293 TRPC4/mu-opioid, membrane potential dye (AID 488928;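 active = drop in membrane potential signal beyond 5 SD of the control wells in both duplicate plates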;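 note: TRPC4 counter screen for TRPC6 hits run under conditions tuned for TRPC6 not TRPC4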); details: membrane potential dye fluorescence, at 10 µM, stimulated with maximal-effect DAMGO; hits give high values
[30] = biological target: Short transient receptor potential channel 4 (Mus musculus) (UniProt Q9QUQ5); test: mouse TRPC4 channel inhibitors, dose response, cell-based, HEK293 TRPC4/mu-opioid, Fluo-4 calcium (AID 434942;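 active = primary screen inhibitor hit that blocks the TRPC4 channel at some tested dose, yielding a dose curve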)

Cc1cc(NCc2ccccc2)nc2ccccc12
inactive: outcome [2] | outcome [3] | outcome [4] | outcome [5] | outcome [6] | outcome [7] | outcome [9] | outcome [10] | outcome [13] | outcome [14] | outcome [15] | outcome [16] | outcome [17] | outcome [18] | outcome [19]
active: activation [1] 95% | inhibition [8] 53.5% | activation [11] 5.93% | inhibition [12] 26.2%

COc1ccccc1OCCNCC(O)COc1cccc2[nH]c3ccccc3c12 (stereo unspecified)
inactive: outcome [21] | outcome [22] | outcome [23] | outcome [25]
active: inhibition [20] 28% | inhibition [24] 61.1%

CC(C)c1ccc(OCC(O)Cn2cnc3ccccc32)cc1 (stereo unspecified)
inactive: outcome [20] | outcome [21] | outcome [22] | outcome [23] | outcome [24] | outcome [25]

COc1ccc(CC(=O)Nc2sc(Cc3ccccc3)c(C)c2C(N)=O)cc1
inactive: outcome [20] | outcome [21] | outcome [22] | outcome [23] | outcome [24] | outcome [25]

CC(C)CCNc1nc(N2CCCC2)c2c(c1C#N)CCN(C)C2
inactive: outcome [22] | outcome [25]
active: inhibition [20] 54% | activity change, negative = inhibition [21] -16.9% | membrane potential signal change [23] -209% | inhibition [24] 71.5%

CCN(CC)c1ccc2cc(C(N)=O)/c(=N\NC(=O)c3ccncc3)oc2c1
inactive: outcome [24] | outcome [25]
active: inhibition [20] 70.5% | activity change, negative = inhibition [21] 31.7% | signal change vs control [22] -52% | membrane potential signal change [23] 1.95%

COc1ccccc1C1SCCN1C(=O)c1ccc([N+](=O)[O-])cc1 (stereo unspecified)
inactive: outcome [20] | outcome [21] | outcome [22] | outcome [23] | outcome [24] | outcome [25]

O=C(c1ccc(-n2cnnn2)cc1)N1CCN(C(c2ccccc2)c2ccccc2)CC1
inactive: outcome [29]
active: membrane potential signal change [26] 251% | inhibition [27] 71% | percent change from control (negative = decrease, positive = increase) [28] 18.5% | inhibition [24] 44.5%

CC1Cc2ccccc2N1C(=O)CSc1nc2c(c(=O)n(C)c(=O)n2C)n1Cc1ccccc1 (stereo unspecified)
active: activation [1] 320% | potentiation [3] 65% | inhibition [5] 83% | activation [9] 37.5% | activation [11] 85.8% | inhibition [12] 11.2% | potentiation [13] 18.8%
inactive: outcome [2] | outcome [4] | outcome [6] | outcome [8] | outcome [10] | outcome [14] | outcome [15]

CCOC(=O)N1CCN(C(=O)c2ccc3c(c2)N(Cc2ccc(C)cc2)CCS3)CC1
active: activity change, negative = inhibition [21] 0.69% | signal change vs control [22] 307%
inactive: outcome [20] | outcome [23] | outcome [24] | outcome [25]

COc1cc(/C=C2/SC(=S)N(Cc3ccccc3)C2=O)cc(Cl)c1O
active: activation [1] 144% | potentiation [3] 11% | potentiation [4] 21% | activation [9] 930% | potentiation, percent of control [10] 310% | activation [11] 156% | activation [14] 165% | activation [15] 1140%
inactive: outcome [2] | outcome [5] | outcome [6] | outcome [30] | outcome [8] | outcome [12] | outcome [13]

OCCC1CN(Cc2ccc3nsnc3c2)CCN1C1CCCC1 (stereo unspecified)
inactive: outcome [20] | outcome [21] | outcome [22] | outcome [23] | outcome [24] | outcome [25]

CCCCc1cc(O)c(CCCC)c(O)c1
inactive: outcome [2] | outcome [3] | outcome [5] | outcome [6] | outcome [30] | outcome [8] | outcome [9] | outcome [10] | outcome [12] | outcome [13] | outcome [15]
active: activation [1] 63% | potentiation [4] 14% | activation [11] 44.6% | activation [14] 34.5%
